Data taken from PubChem BioAssay.

assay: plasmodial surface anion channel blockers, osmotic lysis – cell-based, P. falciparum Indochina, OD700, 2 h, primary screen (AID 1155);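 also: lysis reports solute entry through the parasite surface anion channel PSAC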; details: P. falciparum Indochina infected erythrocytes, higher = more signal, called active from +8 up or from −8 down

z-score, inactive:
COC(=O)[C@@]1(Cc2ccc(F)cc2)[C@H]2c3cc(C(=O)N4CCCC4)n(CCc4c[nH]c5ccccc45)c3C[C@H]2CN1C(=O)c1ccccc1 0.946, COc1ccc(CCNC(=O)[C@@]2(c3ccc([N+](=O)[O-])cc3)CC(=O)N(C3CCCCC3)[C@@H]2c2ccc(CO)cc2)cc1 -0.0966, O=C(O)[C@@H]1[C@@H]2C(=O)N(c3ccccc3)C(=O)[C@@H]2C[C@@H]1Sc1ccccc1 0.544, C=CC[C@@H](OC(=O)Nc1ccc(SC)cc1)c1ccc(O)c(F)c1 6.56, COCCOC(=O)N1C(=O)[C@@]2(c3cc(C#CC4=CCCCC4)ccc31)[C@H](C(=O)Nc1nc3ccccc3s1)[C@H]1C(=O)O[C@H](c3ccccc3)[C@H](c3ccccc3)N1[C@@H]2c1ccc(O)cc1 0.524, CC(C)C[C@@H]1NC(=O)[C@@H]2C[C@H](C(=O)NCCCCCCN)[C@H](c3cccc(OCCO)c3)N2C1=O 0.73, COCCOC(=O)N1C(=O)[C@@]2(c3cc(C#CCNC(N)=O)ccc31)[C@H](C(N)=O)[C@H]1C(=O)O[C@H](c3ccccc3)[C@H](c3ccccc3)N1[C@@H]2c1ccccc1OCCO 0.793
